HSF-1 act – increases HSF-1 driven luciferase reporter signal; NIH3T3-HGL HSF-1 luciferase reporter, MG132, 8 h; 100% = twice DMSO control signal; activation, % at 9 µM; 300,000 compounds, 1.7% hits;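 active = mean replicate activation of at least 50% with a set share of replicates each reaching 50%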;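 also: 0% = median of the neutral control wells and 100% = twice that signal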
NOD2-RIPK2 inh – NOD2-RIPK2 protein interaction inhibition; CHO BLA complementation NOD2-RIPK2, CCF4 ratio; O43353; 360,000 compounds, 0.38% hits; inhibition, % at 4.98 µM; in the data active = inhibition above about 21%;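 also: 0% = vehicle only and 100% = reference blocker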
TLR9-MyD88 block – blocks human TLR9 binding to MyD88 | Q9NR96+Q99836 | CHO BLA complementation TLR9-MyD88, CCF4 FRET ratio | inhibition, % at 4.98 µM | 340,000 compounds, 0.21% hits | AID 504734;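 active = inhibition above the mean over all tested compounds plus 3 SD, cut at about 21% in these data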;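 also: 0% = DMSO only wells and 100% = clavulanate BLA inhibitor control wells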
Target sequence (Q99836 whole entry, looked up): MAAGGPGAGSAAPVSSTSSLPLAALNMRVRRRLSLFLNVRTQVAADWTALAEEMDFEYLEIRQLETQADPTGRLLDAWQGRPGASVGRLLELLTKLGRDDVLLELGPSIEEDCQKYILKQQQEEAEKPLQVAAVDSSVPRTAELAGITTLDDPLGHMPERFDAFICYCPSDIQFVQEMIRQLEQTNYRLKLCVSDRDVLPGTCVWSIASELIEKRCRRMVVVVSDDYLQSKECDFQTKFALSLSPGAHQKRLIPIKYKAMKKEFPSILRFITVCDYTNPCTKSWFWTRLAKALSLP
Target sequence (Q9NR96 whole entry, looked up): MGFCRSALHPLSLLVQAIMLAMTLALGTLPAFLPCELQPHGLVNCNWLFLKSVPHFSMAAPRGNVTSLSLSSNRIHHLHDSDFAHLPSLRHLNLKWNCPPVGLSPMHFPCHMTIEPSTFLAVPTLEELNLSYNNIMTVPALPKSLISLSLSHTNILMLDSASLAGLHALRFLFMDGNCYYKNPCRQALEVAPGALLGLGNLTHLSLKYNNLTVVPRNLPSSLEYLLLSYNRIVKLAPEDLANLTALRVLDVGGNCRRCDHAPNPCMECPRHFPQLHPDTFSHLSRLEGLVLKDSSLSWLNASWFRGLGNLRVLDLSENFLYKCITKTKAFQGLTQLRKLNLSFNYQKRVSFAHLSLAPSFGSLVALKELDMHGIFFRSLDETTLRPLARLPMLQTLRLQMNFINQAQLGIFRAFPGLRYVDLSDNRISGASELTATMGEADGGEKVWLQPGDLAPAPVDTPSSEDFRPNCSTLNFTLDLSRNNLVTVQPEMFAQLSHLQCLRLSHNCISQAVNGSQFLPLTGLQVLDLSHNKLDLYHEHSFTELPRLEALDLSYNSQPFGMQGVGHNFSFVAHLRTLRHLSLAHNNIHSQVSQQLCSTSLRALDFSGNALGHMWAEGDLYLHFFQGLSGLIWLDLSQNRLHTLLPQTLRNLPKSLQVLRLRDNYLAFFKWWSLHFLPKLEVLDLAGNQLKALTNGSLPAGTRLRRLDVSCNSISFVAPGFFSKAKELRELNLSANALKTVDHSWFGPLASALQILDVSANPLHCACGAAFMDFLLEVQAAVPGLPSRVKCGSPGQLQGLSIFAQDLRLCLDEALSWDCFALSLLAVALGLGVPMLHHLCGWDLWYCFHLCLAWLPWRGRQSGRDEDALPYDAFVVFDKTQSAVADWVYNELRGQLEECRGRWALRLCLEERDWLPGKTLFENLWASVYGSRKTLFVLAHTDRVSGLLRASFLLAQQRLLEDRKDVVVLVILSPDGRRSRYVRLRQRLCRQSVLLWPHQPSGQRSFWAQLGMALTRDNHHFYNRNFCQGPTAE
HSF1 inh – HSF1 inhibition; NIH3T3-HGL HSE-luciferase, MG132-induced, luminescence 8 h; active compounds read low; activity change, negative = inhibition, % at 7.5 µM (by protocol); 300,000 compounds, 0.77% hits; AID 2098;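 active = more than half of replicate wells show activity change below -50%, luminescence cut by over half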;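 also: luciferase reports HSF-1 transcriptional activity via heat shock element; 0% = median of DMSO wells and -100% = zero luminescence signal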
TLR4-MyD88 BLA – inhibitors of human TLR4-MyD88 binding; inhibition, % at 8.4 µM; HeLa CL3-4 TLR4/MyD88 BLA complementation, FRET ratio; 200,000 compounds, 0.18% hits; O00206+Q99836; in the data active = inhibition above about 25%;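 also: 0% = vehicle and 100% = reference inhibitor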
Numbers without * were called inactive. Most compounds without a hit are left out; they make up all but 2.4% or so of the library.

For COc1ccc(OCC(=O)Nc2cc(-c3nn(C)c(=O)c4ccccc34)ccc2OC)cc1 the results were HSF-1 act -23, NOD2-RIPK2 inh 8, TLR9-MyD88 block -15, HSF1 inh -11 and TLR4-MyD88 BLA 8.
Screening Cc1ccc(S(=O)(=O)N2CCOCC2)cc1NC(=O)COc1cccc(Oc2ccccc2)c1 returned HSF-1 act -18, NOD2-RIPK2 inh 0, TLR9-MyD88 block 3 and HSF1 inh 1.
Screening NC(=O)C(CCc1nc2ccccc2[nH]1)NS(=O)(=O)c1ccccc1 (stereo not drawn) returned NOD2-RIPK2 inh 3 and TLR9-MyD88 block 11.
For CC1=CC(=O)O[C@@H]1[C@@]1(C)C[C@H]2OC(=O)C[C@H]3[C@@H](C)C(=O)C(O)=C1[C@@]23CO the results were HSF-1 act -1, NOD2-RIPK2 inh -8, TLR9-MyD88 block 1 and HSF1 inh -1.
`COc1ccc(/C=C/C(=O)c2ccc(Cl)s2)cc1O` gave HSF-1 act -25, NOD2-RIPK2 inh 6, TLR9-MyD88 block 9, HSF1 inh -5 and TLR4-MyD88 BLA 0.
Screening Cc1ccc(OCCSc2ncccn2)c(C)c1 returned HSF-1 act 62*, NOD2-RIPK2 inh 1, TLR9-MyD88 block 4, HSF1 inh 36 and TLR4-MyD88 BLA -6.
COc1cc(C2C3=C(COC3=O)Oc3cc4c(cc32)OCO4)cc(OC)c1OC(C)=O (stereo not drawn) was read as NOD2-RIPK2 inh 9 and TLR9-MyD88 block 5.
C[C@@H]1O[C@H](C2CC2)Cc2[nH]c(=S)[nH]c(=O)c21 was read as NOD2-RIPK2 inh -3.
Screening O=C(O)CCSc1nc2ccccc2s1 returned HSF-1 act -65, NOD2-RIPK2 inh -3, TLR9-MyD88 block -4, HSF1 inh -63* and TLR4-MyD88 BLA 2.
CCCNC(=O)c1ccc(N2CCC3(CC2)CC(c2cccc(Br)c2)=NO3)c(NC(=O)c2ccc(Br)cc2)c1 was read as HSF-1 act -91, NOD2-RIPK2 inh -12, TLR9-MyD88 block 8 and HSF1 inh -89*.
Screening COc1ccc(C(=O)Nc2nc3cc4c(cc3s2)OCCO4)c(OC)c1 returned HSF-1 act -67, NOD2-RIPK2 inh 3, TLR9-MyD88 block -3 and HSF1 inh -61*.
Screening COc1ccc(NC(=O)c2cc(S(=O)(=O)N3CCCC3)oc2C)cc1 returned HSF-1 act 30, NOD2-RIPK2 inh 7, TLR9-MyD88 block -2 and HSF1 inh -2.
Screening COC(=O)c1c(N2C(=O)[C@H]3[C@@H](C2=O)[C@]2(C(=O)Nc4c(C)cccc42)N2CCC[C@@H]32)sc(C)c1C returned HSF-1 act -79, NOD2-RIPK2 inh -8, TLR9-MyD88 block -8, HSF1 inh -74* and TLR4-MyD88 BLA -2.
CSc1nc(NC(C)(C)C)nc(Oc2ccc(=O)[nH]n2)n1 was read as HSF-1 act 52*, NOD2-RIPK2 inh -8, TLR9-MyD88 block 2, HSF1 inh 27 and TLR4-MyD88 BLA -3.
For COc1ccc2c3n(nc2c1)CCN=C3c1ccc(C)cc1 the results were NOD2-RIPK2 inh 6 and TLR9-MyD88 block -3.
For CCCCCCCCCCn1c2c(c(=N)c3c1CCC3)CCC2 the results were HSF-1 act -2, NOD2-RIPK2 inh 17, TLR9-MyD88 block -12, HSF1 inh -4 and TLR4-MyD88 BLA 10.
CN(C)CCNC(=O)CN1C(=O)COc2ccc(C(C)(C)C)cc21 was read as HSF-1 act -75, NOD2-RIPK2 inh -1, TLR9-MyD88 block -16, HSF1 inh -68* and TLR4-MyD88 BLA -2.
`COc1ccc(C(=O)O/N=C(\N)c2ccccn2)cc1` gave HSF-1 act -78, NOD2-RIPK2 inh -6, TLR9-MyD88 block 6 and HSF1 inh -75*.
Screening O=C(CSc1nnc(CNC(=O)c2cccs2)o1)NCc1ccc(F)cc1 returned HSF-1 act -64, NOD2-RIPK2 inh 6, TLR9-MyD88 block -4, HSF1 inh -55* and TLR4-MyD88 BLA 3.
Screening O=C(OCC(=O)N1CCC(Cc2ccccc2)CC1)c1ccc(CO)cc1 returned NOD2-RIPK2 inh -11 and TLR9-MyD88 block 3.

Screening results (PubChem)
